Dicer inh = blocks human Dicer maturation of pre-miR-21. Q9UPY3. cat-ELCCA pre-miR-21 Dicer processing, chemiluminescence; hits give high values. z-score at 25 µM. actives 6% (n = 47,000). AID 1347074; in the data active means z-score above about 3, passing the limit was not always enough;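 further: plate controls were vehicle for no effect and no enzyme for full effect; higher signal means more uncleaved substrate so more Dicer inhibition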
Active calls of the source: *. This excerpt belongs to a sample that is enriched for hits.

SMILES | Dicer inh
CCCOc1ccc(C2C(C#N)=C(N)Oc3n[nH]c(-c4ccc5c(c4)OCO5)c32)cc1 (stereo unspecified) | -9.17
O=C(O)c1cc(Cl)c(Cl)cc1C(=O)O | -0.24
Cc1cc(=O)oc2cc(NS(=O)(=O)c3ccccc3)ccc12 | 1.36
OC(c1ccccc1)(c1ccccc1)c1n[nH]c(=S)n1-c1ccc(F)cc1 | -0.6
Cc1nn2c(-c3cccc(NS(=O)(=O)c4ccc(Cl)cc4)c3)nnc2c2ccccc12 | 2.55
CSc1ccc(CN2CCN(S(=O)(=O)c3ccc(Cl)cc3)CC2)cc1 | 3.45*
COc1cc2c(c([N+](=O)[O-])c1)NC(c1ccccc1)CC2c1ccccc1 (stereo unspecified) | -0.3
COC(CN(C)c1ncnc2sccc12)OC | -0.56
CCOC(=O)C1=C(C)NC2=C(C(=O)CCC2)C1c1cc(Cl)c(O)c(OC)c1 (stereo unspecified) | -0.45
CCCOC(=O)C1=C(C)NC2=C(C(=O)CC(C)(C)C2)C1c1ccc(Br)cc1 (stereo unspecified) | 1.2
Cc1cccc(S(=O)(=O)Nc2cccc(-c3cn4ccc(C)cc4n3)c2)c1 | 1.42
CC(=O)OCC12COC(c3ccc(OC(C)=O)cc3)C(C(C)=CC1C)C2C (stereo unspecified) | 3.42*
COC(=O)CO/N=C/c1ccc(Cl)cc1Cl | -0.09
O=C1CC2(CCCC2)C(=O)N1c1ccc(S(=O)(=O)NCCNc2cccc(C(F)(F)F)n2)cc1Cl | -0.52
COC(=O)c1cc(S(=O)(=O)C(C)C)c(S(C)(=O)=O)s1 | -0.98
S=c1[nH]c2cc(Cl)cc(Cl)c2o1 | -0.92
Cc1ccnc(SCC(=O)n2c(C)c(C)c3ccccc32)n1 | 3.46*
CN(C)c1c(F)cc(C(=O)Nc2cc(C(F)(F)F)cc(C(F)(F)F)c2)cc1F | 12.4
CCOC(=O)c1ccc(OC(=O)c2ccc(Cl)cc2[N+](=O)[O-])c(Cl)c1 | -0.16
CN(c1c2c(nn1C)CCCC2)S(=O)(=O)c1ccc(Cl)cc1 | 0.8
COC(=O)c1ccccc1N1C(=O)C2C3c4ccccc4C(c4ccccc43)C2C1=O (stereo unspecified) | 4.25*
CCCn1c(NCc2ccccn2)nc2ccccc21 | 1.68
COc1cccc(-c2coc3cc4oc(=O)c5ccccc5c4cc23)c1 | -0.39
CC(C)CC(NC(=O)OC(C)(C)C)C(=O)NCc1ccccc1 (stereo unspecified) | 0.85
O=C(Oc1c(Cl)cc(Cl)c2cccnc12)c1cccs1 | 1.41
SMILES | Dicer inh
Cc1cccc(C)c1NC(=S)NNC(=O)CCc1ccc(O)cc1 | 0.1
CCCc1ccc(SC(=O)N(C)C)cc1O | -0.4
Cc1ccc2[nH]c(C)c(CN3CC(C)OC(C)C3)c(=O)c2c1 (stereo unspecified) | 1.98
c1ccc(-c2ccc(-c3ncc(-c4ccccc4)o3)cc2)cc1 | 0.52
CCc1ccc(NC(=S)NNS(=O)(=O)c2ccc(C)cc2)cc1 | -0.96
O=c1/c(=C\c2ccc3c(c2)OCO3)sc2n1C(c1cccs1)C1=C(N=2)c2ccccc2CC1 (stereo unspecified) | 10.5
C/C(=C\C#N)NC(=O)c1nccnc1C(=O)O | 4.61*
CC(C)CC(=O)N1CCN(CC2CC=CCC2)CC1 (stereo unspecified) | 1.57
Cn1nc(NC(=O)Cn2ccc(C(F)(F)F)n2)c2ccccc21 | 0.32
Cn1c2c(c(=O)n(C)c1=O)C(c1ccsc1)C1=C(N2)c2ccccc2C1=O (stereo unspecified) | 7.8*
Cc1ccc2nc(-c3ccc(C)c(NC(=O)c4ccc([N+](=O)[O-])o4)c3)oc2c1 | 4.11*
O=C(NCC1CCCO1)c1nn2c(C(F)(F)F)c3c(nc2c1Cl)-c1ccccc1CC3 (stereo unspecified) | 2.86
Cc1ccnc(NC(c2ccc(C)s2)c2ccc3cccnc3c2O)c1 (stereo unspecified) | 0.85
N/C(=N/S(=O)(=O)c1cc(C(F)(F)F)cc(C(F)(F)F)c1)c1ccc(Cl)cc1 | 1.95
COc1ccc(CC(=O)c2c(O)cc(O)cc2O)cc1 | 2.03
O=C(CSc1nc2ccccc2[nH]1)N1CCc2ccccc21 | 3.06*
N#C/C(=C\Nc1ccc(F)cc1)S(=O)(=O)c1nc2ccccc2s1 | 0.57
O=C1OC2C(C(=O)O)Sc3c(sc(=O)n3-c3ccccc3)C2c2cc(Br)ccc21 (stereo unspecified) | 1.66
Cc1ccc(C(=O)OC2=CC(=O)c3ccccc3C2=O)cc1 | -3.53
Cc1ccc(NC(=O)/C=N/O)cc1Cl | -0.67
CCN(C(=Nc1ccc(Cl)cc1)SC)c1ccccc1 | 3.43*
O=C(Nc1ccc(F)cc1F)N1CCN(Cc2ccccc2)CC1 | 3.04*
COc1cc(-c2cc3c(c(N)c2C#N)c(=O)oc2ccccc23)cc(OC)c1OC | 3.7*
CC[C@H]1OC(=O)C[C@@H](O)[C@H](C)[C@@H](O[C@@H]2O[C@H](C)[C@@H](O[C@H]3CC(C)(O)[C@@H](O)[C@H](C)O3)[C@H](N(C)C)[C@H]2O)[C@@H](CC=O)C[C@@H](C)C(=O)/C=C/C(C)=C/[C@@H]1CO[C@@H]1O[C@H](C)[C@@H](O)[C@@H](OC)[C@H]1OC (stereo partly specified) | 0.08
ONC(=Nc1cccc(C(F)(F)F)c1)c1ccccc1 | -0.29
SMILES | Dicer inh
CCCCCc1c(O)nc(SCCN(C)C)[nH]c1=O | 1.21
Cn1c(=O)[nH]c(=O)c2c1ncn2Cc1ccccc1F | 0.54
CCCNC(=O)O/N=C(\C)c1cc2cc([N+](=O)[O-])ccc2o1 | 0.23
COCCCN=C1NC(=O)C(CC(=O)Nc2ccccc2Cl)S1 (stereo unspecified) | 3.12*
N=C(N)c1ccc(Cl)cc1 | 3.74*
COC(=O)C1=C(C)NC(C)=C(C(=O)OCC(C)C)C1c1ccccc1[N+](=O)[O-] (stereo unspecified) | 3.86*
O=c1oc2ccc(NS(=O)(=O)c3ccc(Cl)cc3)cc2s1 | 9.77*
FC(F)(F)c1cnc(SCc2c(Cl)cccc2Cl)c(Cl)c1 | 0.05
COc1ccc(Cl)cc1NC(=O)NNC(=O)c1cc(C)n(C(C)(C)C)n1 | 1
O=S1(=O)CC(c2ccc(Cl)cc2)CS(=O)(=O)C1 | -1.32
CN(C)C(=S)Nc1ccc(F)cc1F | 7.68
CC1=NC(=O)CN1c1ccc(N)cc1 | 4.02*
CC(NC1CCS(=O)(=O)C1)C(=O)O (stereo unspecified) | 0.92
O=C1NCCc2c1[nH]c1ccc(C3CCCCC3)cc21 | 2.26
Cc1cc(C)nc(Nc2ccccc2O)n1 | 2.48
Cn1nc(-c2ccccc2)cc1NC(=O)Nc1ccc(OC(F)(F)F)cc1 | -0.35
Cc1ccc(C(=O)CSCC(=O)c2ccc(C)cc2)cc1 | -1.93
C/C(=N\OCC(=O)N=S(C)(=O)c1ccc(C)cc1)c1ccc(Cl)cc1 (stereo unspecified) | -0.26
O=[N+]([O-])c1cc(C(F)(F)F)ccc1Sc1ccc(C(F)(F)F)cn1 | -0.36
CCOC(=O)C1=C(C)NC2=C(C(=O)CCC2)C1c1ccc(OC)cc1OC (stereo unspecified) | 0.02
Nc1ccc(O)c(C(=O)O)c1 | 1.16
CCN(CC)C(=O)c1cc2sccc2s1 | 3.09*
CCOC(=O)C1=C(C)Nc2ncnn2C1c1ccc(N(CC)CC)cc1 (stereo unspecified) | 2.06
O=S(=O)(Nc1ccccc1N1CCOCC1)c1ccc(S(=O)(=O)c2ccccc2)s1 | 0.33
COC(=O)/C(C#N)=C/c1ccc(Cl)cc1 | -0.7
CCc1ccc(C2OC3(C(=O)c4ccccc4C3=O)C3C(=O)N(c4cccc(F)c4)C(=O)C23)cc1 (stereo unspecified) | -0.25
CC1(C)CC(=O)C2=C(C1)Nc1ccccc1N(C(=O)c1ccccc1)C2c1cccc(F)c1 (stereo unspecified) | 2.23
COc1ccc(OCC2CN=C(Nc3ccc(C)cc3)S2)cc1 (stereo unspecified) | 0.22
Cc1cc(-c2nc(-c3ccc(C(F)(F)F)cc3)no2)n(C)n1 | 0.63
Cc1ccc(NC(=O)c2ccsc2)cc1NS(C)(=O)=O | -2.15

From PubChem
